Giardia FBPA inh-1: qHTS Assay for Inhibitors of Fructose-1,6-bisphosphate Aldolase from Giardia Lamblia | A8B2U2 | purified Giardia FBPA | Potency, µM (top dose mostly 59.6 µM), most hits filed as inhibitors | actives 0.71% (n = 290,000); also: nearly all actives have a fitted effect of over 55% in size
Target sequence (A8B2U2 whole entry, looked up): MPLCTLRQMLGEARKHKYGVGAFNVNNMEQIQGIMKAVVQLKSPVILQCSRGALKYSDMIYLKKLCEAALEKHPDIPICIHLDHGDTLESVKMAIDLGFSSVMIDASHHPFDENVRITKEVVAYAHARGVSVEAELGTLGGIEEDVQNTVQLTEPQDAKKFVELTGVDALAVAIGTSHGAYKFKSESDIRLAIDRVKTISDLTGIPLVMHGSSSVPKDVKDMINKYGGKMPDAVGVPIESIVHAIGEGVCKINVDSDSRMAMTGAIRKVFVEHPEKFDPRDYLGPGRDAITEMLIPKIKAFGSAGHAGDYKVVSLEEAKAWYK
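Giardia FBPA (40 nM reagent) was preincubated 10 min at RT with compound (up to 57.5 uM final), then substrate plus GAPDH/TPI/NAD/arsenate coupling system with diaphorase/resazurin was added; resorufin fluorescence (525/598 nm) was read after 20 min.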
HCMV antiviral: qHTS Assay for inhibitors of the human cytomegalovirus (HCMV) | HFF cells, HCMV-luciferase reporter, 72 h; active compounds read low | activity change, negative = inhibition, % at 57.5 µM | actives 4.5% (n = 410,000); in the data active = activity change below about -60%; inconclusive = no clear call, values can overlap the other calls; inactive = above about -39%
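Luciferase read-out from HCMV-luciferase-infected HFFs (MOI 1 PFU/cell) 72 h post infection at 37C; compounds added after 16 h cell attachment; activity normalized between buffer-only basal and Salinomycin (10uM) inhibitor controls.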
Vaccinia Venus: qHTS for Stage-Specific Inhibitors of Vaccinia Orthopoxvirus: Venus Reporter Primary qHTS. Vaccinia virus Venus reporter expression, fluorescence. Potency, µM (highest dose often 36.5 µM), actives largely listed as inhibitors. actives 0.46% (n = 330,000); calls by dose curve; tested in A549 cells; also: nearly all actives have a fitted effect of over 30% in size
HCV inhibitor: qHTS Assay for Inhibitors of Hepatitis C Virus (HCV) | Huh7.5.1 HCVcc-Cre infection, luciferase reporter, 44 h | Potency, µM (top dose mostly 41.8 µM), hits mostly inhibitors | actives 3.4% (n = 340,000) | AID 651820, 2012
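Seed cells (1,000/well) for 4 h; treat with compound and infect with HCVcc-Cre, moi about 0.5. Incubate 44 h, then detect luciferase activity.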
Vaccinia mCherry: qHTS for Stage-Specific Inhibitors of Vaccinia Orthopoxvirus: mCherry Reporter Primary qHTS; Vaccinia virus mCherry reporter infection, fluorescence; Potency, µM (highest dose often 36.5 µM), most hits filed as inhibitors; actives 0.63% (n = 310,000); AID 720579, 2013; calls by dose curve; tested in A549 cells; also: nearly all actives have a fitted effect of over 35% in size
FMDV inh: High Throughput Screening for Foot and Mouth Disease Virus Antivirals. FMDV antiviral cell-based qHTS. Potency, µM (series often up to 57.9 µM), usual class: inhibitors. actives 1.2% (n = 410,000); calls by dose curve; tested in HEK293T cells; also: read-out not given here; nearly all actives have a fitted effect of over 45% in size
Giardia growth: qHTS Assay for Inhibitors of Fructose-1,6-bisphosphate Aldolase from Giardia Lamblia: Giardia lamblia growth inhibition. shares compounds with Giardia FBPA inh-1. Giardia lamblia trophozoite growth inhibition. Potency, µM (titrated, usually from 57.5 µM), most hits filed as inhibitors. actives 5% (n = 1,500). AID 2785, 2010;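 also: trophozoites exposed to compound for 48 h at 37 °C; nearly all actives have a fitted effect of over 70% in size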
Mammalian tox: qHTS Assay for Inhibitors of Fructose-1,6-bisphosphate Aldolase from Giardia Lamblia: Mammalian cellular toxicity; shares compounds with Giardia FBPA inh-1; mammalian cell viability counter-screen, qHTS; Potency, µM (series often up to 57.5 µM), most hits filed as inhibitors; actives 4% (n = 1,500);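 also: Chinese hamster ovary cells used as mammalian cytotoxicity surrogate; viability measured as cellular ATP by luminescence; compound exposure lasted 48 h before reading; nearly all actives have a fitted effect of over 60% in size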
Giardia FBPA inh-2: qHTS Assay for Inhibitors of Fructose-1,6-bisphosphate Aldolase from Giardia Lamblia: Primary screen confirmation | shares compounds with Giardia FBPA inh-1 | Potency, µM (series often up to 57.5 µM), actives largely listed as inhibitors | actives 5% (n = 1,500) | AID 2787, 2010 | purified Giardia aldolase enzyme activity, qHTS; also: nearly all actives have a fitted effect of over 45% in size
Rabbit FBPA inh: qHTS Assay for Inhibitors of Fructose-1,6-bisphosphate Aldolase from Giardia Lamblia: Rabbit FBPA Selectivity. Rabbit muscle FBPA enzyme inhibition, selectivity counter-screen. shares compounds with Giardia FBPA inh-1. Potency, µM (top dose mostly 57.5 µM), hits mostly inhibitors. actives 4% (n = 1,500). AID 2794, 2010; also: nearly all actives have a fitted effect of over 60% in size
Target sequence (P00883 whole entry, looked up): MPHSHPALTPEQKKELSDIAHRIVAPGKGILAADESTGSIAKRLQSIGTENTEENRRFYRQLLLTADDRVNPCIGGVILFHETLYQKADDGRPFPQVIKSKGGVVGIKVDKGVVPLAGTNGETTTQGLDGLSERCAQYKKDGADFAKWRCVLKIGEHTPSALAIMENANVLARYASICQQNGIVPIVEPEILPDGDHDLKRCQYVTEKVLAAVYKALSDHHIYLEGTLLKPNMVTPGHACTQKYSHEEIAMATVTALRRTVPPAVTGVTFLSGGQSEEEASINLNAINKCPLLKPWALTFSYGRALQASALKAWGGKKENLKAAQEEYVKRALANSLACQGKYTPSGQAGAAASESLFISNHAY
GAPDH coupling: qHTS Assay for Inhibitors of Fructose-1,6-bisphosphate Aldolase from Giardia Lamblia: Coupling assay counterscreen confirmation; shares compounds with Giardia FBPA inh-1; GAPDH coupling enzyme counterscreen, biochemical, qHTS; Potency, µM (highest dose often 57.5 µM), hits mostly inhibitors; actives 6% (n = 1,500); AID 2795, 2010; also: nearly all actives have a fitted effect of over 55% in size
Numbers stand for hits; . = inactive; ? = inconclusive; / = no result given; ! = repeats disagree; [ ] = remark or other dose. Hits are enriched below; roughly 7.5% of the tested compounds scored in any of these assays. Unless noted, calls follow the shape of the dose curve; as a rule, active = well fitted curve in the direction sought with a large enough effect; inconclusive = small, poorly fitted or top-dose-only effect, or another doubt; inactive = no such curve, though single readings can be large; an effect the other way counts as inactive or inconclusive.

SMILES	Giardia FBPA inh-1	HCMV antiviral	Vaccinia Venus	HCV inhibitor	Vaccinia mCherry	FMDV inh	Giardia growth	Mammalian tox	Giardia FBPA inh-2	Rabbit FBPA inh	GAPDH coupling
COc1cc(CN2CCN(S(=O)(=O)c3ccccc3)CC2)cc(OC)c1OC	25.1µM	.	/	.	/	.	.	.	.	.	.
COC(=O)CC1C(=O)NCCN1C(=S)NC(=O)c1sc2ccccc2c1Cl (centres undefined)	15.8µM	.	.	.	.	.	.	.	.	.	.
COC(=O)c1ccc(CNC(=O)CSc2nc3ccccc3[nH]2)cc1	.	.	.	.	.	.	/	/	/	/	/
O=C(Nc1ncc([N+](=O)[O-])s1)c1cccs1	.	?	.	?	.	?	/	/	/	/	/
O=C(Nc1ccccn1)C(c1ccccc1)c1ccccc1	/	.	.	/	?	.	/	/	/	/	/
CC(C)N(CC#CCC(O)(c1ccccc1)c1ccccc1)CCO	15.8µM	.	.	.	.	.	.	.	.	.	.
Cc1ccc(CNC(=O)CSc2nc3ccccc3[nH]2)cc1	12.6µM	.	/	.	/	.	.	.	.	.	.
Cc1cccc(NC(=O)c2nc[nH]c2C(=O)N2CCN(c3ccccc3)CC2)c1	/	?	.	.	?	.	/	/	/	/	/
Cc1cccc2cc(CNCCCN3CCCC3=O)c(N3CCN4CCCC4C3)nc12 (centres undefined)	/	/	.	/	.	.	/	/	/	/	/
COc1ccc(S(=O)(=O)N2CCC(N3CCN(Cc4ccccc4)CC3)CC2)cc1	12.6µM	.	.	.	.	.	.	.	.	.	.
CC1CCc2c(sc(NC(=O)C3=COCCO3)c2C(N)=O)C1 (centres undefined)	/	.	/	?	/	.	/	/	/	/	/
CCN(CC#CCC(O)(c1ccccc1)c1ccccc1)C(C)C	.	?	.	.	.	.	/	/	/	/	/
CC1CN(S(=O)(=O)c2ccc(C(=O)Nc3nnc(-c4ccco4)o3)cc2)CC(C)O1 (centres undefined)	17.7µM	.	.	.	.	.	.	.	.	.	.
CCCC(=O)N(c1ccc2oc3c(c2c1)CCCC3)S(=O)(=O)c1ccc(CC)cc1	/	.	.	/	.	.	/	/	/	/	/
Cn1ccnc1P(=S)(c1nccn1C)c1nccn1C	7.94µM	.	.	.	.	/	.	.	.	.	.
Cc1cc(C)n(CC(=O)O)c(=O)c1[N+](=O)[O-]	7.92µM	.	.	?	.	.	.	.	.	.	.
c1ccc(C2=NNC(c3ccccn3)=NN2)nc1	7.94µM	.	/	.	/	.	?	.	.	.	?
O=C(O)CCCCCn1c(SCC(=O)c2ccc(O)c(O)c2)nc2ccsc2c1=O	3.97µM	.	.	.	.	.	.[10.4 µM]	.	.	.	.
COC(=O)[C@@H]1[C@@H](CO)[C@@H]2Cn3c(ccc(Br)c3=O)[C@H]1N2S(C)(=O)=O	/	.	/	/	/	/	/	/	/	/	/
COCCCOc1ccnc(CS(=O)c2nc3ccccc3[nH]2)c1C (centres undefined)	2µM!	-65.1	.	?	.	.	?	.	.	.	.
CC1CCCN(S(=O)(=O)c2ccc(C(=O)Nc3nnc(-c4ccccn4)o3)cc2)C1 (centres undefined)	17.7µM	.	.	.	.	.	.	.	.	.	.
O=C(CCN1CCN(CCO)CC1)N1c2ccccc2Sc2ccc(C(F)(F)F)cc21	7.94µM	.	.	12.6µM	.	.	.	.	.	.	.
Cn1nc(-c2ccccc2F)c2cc(C(=O)NCc3cccc(Cl)c3)sc21	/	.	.	/	.	.	/	/	/	/	/
CN(C)c1ccc(C2CNC(c3ccc(Cl)c([N+](=O)[O-])c3)c3[nH]c4ccccc4c32)cc1 (centres undefined)	.	.	/	.	/	.	/	/	/	/	/
COc1ccc(OC)c(-c2csc(NC(=O)c3ccc(F)cc3)n2)c1	22.4µM	.	/	?	/	.	.[10.4 µM]	.	.	.	.
SMILES	Giardia FBPA inh-1	HCMV antiviral	Vaccinia Venus	HCV inhibitor	Vaccinia mCherry	FMDV inh	Giardia growth	Mammalian tox	Giardia FBPA inh-2	Rabbit FBPA inh	GAPDH coupling
Clc1ccc[n+](CCCCC[n+]2cccc(Cl)c2)c1	/	/	.	/	.	/	/	/	/	/	/
COc1ccc(N=C2S/C(=C\c3ccco3)C(=O)N2CC(C)C)cc1	.	.	.	.	.	.	/	/	/	/	/
c1ccc(-c2ccccc2OCCOCCN2CCNCC2)cc1	19.9µM	.	.	.	.	.	?	.	.	.	.
CC1(C)S[C@@H]2C(C(=O)OCc3ccccc3)NC(=O)N2C1C(=O)OCc1ccccc1 (some centres undefined)	/	.	.	.	.	.	/	/	/	/	/
NNc1nc2c(-c3ccc(Cl)cc3)nnn2c2ccccc12	14.1µM	.	/	?	/	.	?	?	.	.	.
Cc1c(C(=O)N2CCCCCC2)sc2ncnc(NCC3CCCO3)c12 (centres undefined)	/	/	.	/	.	.	/	/	/	/	/
CCCCC1(CCO)C(=O)NC(=S)NC1=O	/	.	.	.	.	.	/	/	/	/	/
CCc1ccc(-n2nc3cc(C)c(NC(=O)c4cccc5ccccc45)cc3n2)cc1	/	.	.	/	.	.	/	/	/	/	/
Oc1ccc(C2C[C@H]3CC[C@@H]2C3)cc1O (some centres undefined)	28.2µM	?	.	.	.	.	.	.	14.1µM	31.6µM	31.6µM
Cn1c(=O)c2[nH]c(N/N=C(/C#N)C(N)=O)nc2n(C)c1=O	19.9µM	/	.[7.34 µM]	.	.[7.34 µM]	.	.	.	.	.	.

Screening results: PubChem, National Center for Advancing Translational Sciences (NCATS)
